Among all 5,500 compounds or so, about 2,000 (36%) were called active. About 18% were inconclusive and are not listed. Cut-off read from the data, not from the text of the source: active = normalized growth mostly below about 0.91 (no sharp cut-off); inconclusive = no clear call, values can overlap the other calls; inactive = mostly above about 0.92. The list shows a part of the results.
Assay: chemical genetic growth profiling, strain panel (AID 1159580);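 note: tested at 20 µM; growth read once vehicle control cultures reached saturation at 30 °C; 1 = growth at the plate median or of vehicle wells; lower values mean less growth of the strain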
Details: growth OD

Measured: normalized growth

COC[C@]12CN(C=O)C3[C@@H]4[C@H](OC)C1[C@]3(C1CC3(O)C(OC)C(O)C4(OC(C)=O)C1C3OC(=O)c1ccccc1)[C@@H](OC)C[C@H]2O (stereo not given in full)
inactive: S. cerevisiae deletion strains, locus YJR066W, strain TOR1, active compounds read low 0.991 | S. cerevisiae deletion strains, locus YJR075W, strain HOC1, active compounds read low 1.02 | S. cerevisiae deletion strains, locus YKL009W, strain mrt4, active compounds read low 0.991 | S. cerevisiae deletion strains, locus YKL068W, active compounds read low 1 | S. cerevisiae deletion strains, locus YKL085W, strain MDH1 (second series), active compounds read low 1.01 | S. cerevisiae deletion strains, locus YKL085W, strain MDH1, active compounds read low 1.01 | S. cerevisiae deletion strains, locus YKL160W, strain elf1, active compounds read low 1.01 | S. cerevisiae deletion strains, locus YKR001C, strain vps1, active compounds read low 1.02 | S. cerevisiae deletion strains, locus YKR026C, strain gcn3, active compounds read low 1.02 | S. cerevisiae deletion strains, locus YKR091W, strain srl3, active compounds read low 1.01 | S. cerevisiae deletion strains, locus YLL001W, strain dnm1, active compounds read low 1.01 | S. cerevisiae deletion strains, locus YLL026W, active compounds read low 1.01 | S. cerevisiae deletion strains, locus YLL041C, strain sdh2, active compounds read low 1.01 | S. cerevisiae deletion strains, locus YLR027C, strain aat2, active compounds read low 1 | S. cerevisiae deletion strains, locus YLR039C, strain RIC1, active compounds read low 1.06 | S. cerevisiae deletion strains, locus YLR058C, strain SHM2, active compounds read low 1.02 | S. cerevisiae deletion strains, locus YLR102C, strain apc9, active compounds read low 1.01 | S. cerevisiae deletion strains, locus YLR113W, strain HOG1, active compounds read low 0.972 | S. cerevisiae deletion strains, locus YLR221C, strain rsa3, active compounds read low 1.01 | S. cerevisiae deletion strains, locus YLR258W, strain gsy2, active compounds read low 1.02 | S. cerevisiae deletion strains, locus YLR262C, strain YPT6 (second series), active compounds read low 0.995 | S. cerevisiae deletion strains, locus YLR262C, strain YPT6, active compounds read low 1.04 | S. cerevisiae deletion strains, locus YLR268W, strain sec22, active compounds read low 0.992 | S. cerevisiae deletion strains, locus YLR320W, strain mms22, active compounds read low 1.03 | S. cerevisiae deletion strains, locus YLR342W, strain FKS1 (second series), active compounds read low 1.01 | S. cerevisiae deletion strains, locus YLR342W, strain FKS1, active compounds read low 1.03 | S. cerevisiae deletion strains, locus YLR357W, strain rsc2, active compounds read low 1.01 | S. cerevisiae deletion strains, locus YLR370C, strain arc18, active compounds read low 1.01 | S. cerevisiae deletion strains, locus YLR371W, strain rom2, active compounds read low 0.995 | S. cerevisiae deletion strains, locus YLR384C, strain iki3, active compounds read low 1.01 | S. cerevisiae deletion strains, locus YLR418C, strain cdc73, active compounds read low 1.05 | S. cerevisiae deletion strains, locus YML016C, strain PPZ1, active compounds read low 0.999 | S. cerevisiae deletion strains, locus YML032C, strain rad52, active compounds read low 0.995 | S. cerevisiae deletion strains, locus YML120C, strain ndi1, active compounds read low 1.01 | S. cerevisiae deletion strains, locus YML124C, strain tub3, active compounds read low 1.01 | S. cerevisiae deletion strains, locus YMR058W, strain fet3, active compounds read low 1.01 | S. cerevisiae deletion strains, locus YMR078C, strain ctf18, active compounds read low 1.01 | S. cerevisiae deletion strains, locus YMR125W, strain sto1, active compounds read low 1.01 | S. cerevisiae deletion strains, locus YMR129W, active compounds read low 1.01 | S. cerevisiae deletion strains, locus YMR205C, strain PFK2, active compounds read low 1.01 | S. cerevisiae deletion strains, locus YMR223W, strain ubp8, active compounds read low 1.01 | S. cerevisiae deletion strains, locus YMR231W, strain pep5, active compounds read low 1 | S. cerevisiae deletion strains, locus YMR307W, strain GAS1, active compounds read low 1.02 | S. cerevisiae deletion strains, locus YNL067W, strain RPL9B, active compounds read low 1.03 | S. cerevisiae deletion strains, locus YNL071W, strain lat1, active compounds read low 1 | S. cerevisiae deletion strains, locus YNL183C, strain NPR1, active compounds read low 0.987 | S. cerevisiae deletion strains, locus YNL209W, strain ssb2, active compounds read low 1 | S. cerevisiae deletion strains, locus YNL233W, strain BNI4, active compounds read low 1.01 | S. cerevisiae deletion strains, locus YNL248C, strain rpa49, active compounds read low 1.02 | S. cerevisiae deletion strains, locus YNL250W, strain rad50, active compounds read low 1.04 | S. cerevisiae deletion strains, locus YNL271C, strain bni1, active compounds read low 1.02 | S. cerevisiae deletion strains, locus YNL298W, strain CLA4, active compounds read low 1.02 | S. cerevisiae deletion strains, locus YNL307C, strain MCK1, active compounds read low 1.01 | S. cerevisiae deletion strains, locus YNL322C, strain KRE1 (second series), active compounds read low 1.02 | S. cerevisiae deletion strains, locus YNR049C, strain mso1, active compounds read low 1.01 | S. cerevisiae deletion strains, locus YNR052C, strain pop2, active compounds read low 1.01 | S. cerevisiae deletion strains, locus YOL006C, strain TOP1, active compounds read low 1.03 | S. cerevisiae deletion strains, locus YOL012C, strain htz1 0.737 | S. cerevisiae deletion strains, locus YOL147C, strain pex11, active compounds read low 1 | S. cerevisiae deletion strains, locus YOR001W, strain rrp6, active compounds read low 1.02 | S. cerevisiae deletion strains, locus YOR061W, strain CKA2, active compounds read low 1.01 | S. cerevisiae deletion strains, locus YOR069W, strain VPS5, active compounds read low 1.01 | S. cerevisiae deletion strains, locus YOR070C, strain gyp1, active compounds read low 1 | S. cerevisiae deletion strains, locus YOR080W, strain dia2, active compounds read low 1.01 | S. cerevisiae deletion strains, locus YOR083W, strain WHI5, active compounds read low 1.01 | S. cerevisiae deletion strains, locus YOR106W, strain vam3, active compounds read low 1 | S. cerevisiae deletion strains, locus YOR136W, strain idh2, active compounds read low 1.01 | S. cerevisiae deletion strains, locus YOR144C, strain elg1, active compounds read low 1.01 | S. cerevisiae deletion strains, locus YOR184W, strain ser1, active compounds read low 1.01 | S. cerevisiae deletion strains, locus YOR231W, strain MKK1, active compounds read low 1.01 | S. cerevisiae deletion strains, locus YOR265W, strain rbl2, active compounds read low 1 | S. cerevisiae deletion strains, locus YOR270C, strain vph1, active compounds read low 1.03 | S. cerevisiae deletion strains, locus YOR290C, strain snf2, active compounds read low 1.02 | S. cerevisiae deletion strains, locus YOR316C, strain cot1, active compounds read low 1.01 | S. cerevisiae deletion strains, locus YPL051W, strain arl3, active compounds read low 1.01 | S. cerevisiae deletion strains, locus YPL078C, strain atp4, active compounds read low 1.01 | S. cerevisiae deletion strains, locus YPL106C, strain sse1, active compounds read low 0.999 | S. cerevisiae deletion strains, locus YPL240C, strain hsp82, active compounds read low 1.01 | S. cerevisiae deletion strains, locus YPL256C, strain CLN2, active compounds read low 1.08 | S. cerevisiae deletion strains, locus YPR119W, strain clb2, active compounds read low 1 | S. cerevisiae deletion strains, locus YPR141C, strain kar3, active compounds read low 0.998 | S. cerevisiae deletion strains, locus YPR163C, strain tif3, active compounds read low 1.01 | S. cerevisiae deletion strains, locus YPR167C, strain met16, active compounds read low 1.01 | S. cerevisiae deletion strains, strain wtn01, active compounds read low 0.99 | S. cerevisiae strains, strain wild type, active compounds read low 1.02
